Active and inactive are the calls of the source.
Columns and labels:
[1] = test system: Plasmodium falciparum Sir2 (PF13_0152, Sir2A); test: pfSir2 binders on small-molecule microarrays, primary screen, biochemical, small-molecule microarray, 635 nm fluorescence (AID 1098); settings: small-molecule microarray binding, fluorescence 635 nm; higher = more signal;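 further: score merges spot fluorescence intensity with its signal-to-noise ratio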
[2] = small-molecule microarray binders of probe aDKK1, primary screen, biochemical, biotinylated probe, 635/667 nm fluorescence (AID 1099); settings: higher = more signal;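 further: score merges 667nm spot fluorescence with signal to noise across triplicate slides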
[3] = small-molecule microarray binders of probe aCHRDL2, primary screen, biochemical, biotinylated probe, 635/667 nm fluorescence (AID 1100); settings: higher = more signal
[4] = splicing luciferase reporter signal modulators, primary screen, spliceosome inhibition project, cell-based, HEK293, splice +/- reporter (AID 1101); settings: luminescence, 24 h, higher = more signal, called active from +8 up or from −8 down;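 further: HEK293 cells carrying a splicing-competent luciferase reporter gene; test concentration not given here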
[5] = target: Fibroblast growth factor 10 (Homo sapiens) (UniProt O15520); test: FGF10 binders on small-molecule microarrays, primary screen, biochemical, small-molecule microarray, 635 nm fluorescence (AID 1102); settings: FGF10 binding, fluorescence 635 nm, higher = more signal
[6] = test system: glycogen synthase kinase-3 (GSK3A per assay name; protocol says GSK3B); test: GSK3 binders on small-molecule microarrays, primary screen, biochemical, small-molecule microarray, 635 nm fluorescence, GSK3A (AID 1103); settings: small-molecule microarray binding, fluorescence 635 nm; higher = more signal; further: the record names both GSK3A and GSK3B
[7] = target: Epidermal growth factor receptor (Homo sapiens) (UniProt P00533); test: EGFR binders on small-molecule microarrays, primary screen, biochemical, small-molecule microarray, 635 nm fluorescence (AID 1104); settings: EGFR binding, higher = more signal;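 further: score merges 667 nm emission intensity with spot signal to noise over triplicate slides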
[8] = target: Follistatin-related protein 3 (Homo sapiens) (UniProt O95633); test: FSTL3 binders on small-molecule microarrays, primary screen, biochemical, small-molecule microarray, 635 nm fluorescence (AID 1105); settings: FSTL3 binding, higher = more signal;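 further: score merges emission near 667 nm and signal to noise per printed spot across three slides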
[9] = target: Dickkopf-related protein 1 (Homo sapiens) (UniProt O94907); test: DKK1 binders on small-molecule microarrays, primary screen, biochemical, small-molecule microarray, 635 nm fluorescence scan (AID 1106); settings: DKK1 binding, higher = more signal;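 further: score merges emission near 667 nm with signal to noise over three replicate slides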
[10] = test system: Inhibin beta A chain (activin A); test: INHBA (activin A) binders on microarrays, primary screen, biochemical, small-molecule microarray, 635 nm fluorescence scan (AID 1107); settings: small-molecule microarray binding, higher = more signal;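 further: mouse activin A protein probed at 4.33 µg/mL on printed slides; score merges bound-protein fluorescence near 667 nm with spot signal-to-noise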
[11] = test system: Human papillomavirus type 1a protein E7 (residues 44-93); test: HPV1a E7 fragment binders on microarrays, primary screen, biochemical, small-molecule microarray, residues 44-93, 635 nm fluorescence (AID 1108); settings: small-molecule microarray binding, fluorescence 635 nm; higher = more signal;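 further: E7 fragment applied at 1 µg/mL in TBST for 1 h at 4 C; score combines spot fluorescence with its signal to noise ratio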
[12] = modulators of HCV replicon luciferase signal, primary screen, HCV replication inhibitor project, Huh7 cells, luciferase reporter (AID 1109); settings: 48 h, higher = more signal;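 further: huh7 hepatoma cells harbouring a luciferase neomycin HCV replicon reporter; luciferase luminescence as measure of HCV replicon replication; test concentration not given here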
[13] = target: Left-right determination factor 2 (Homo sapiens) (UniProt O00292); test: LEFTY2 binders on small-molecule microarrays, primary screen, biochemical, small-molecule microarray, 635 nm fluorescence scan (AID 1110); settings: LEFTY2 binding, higher = more signal
[14] = target: Calmodulin-1 (Homo sapiens) (UniProt P0DP23); test: CALM1 binders on microarrays, EGTA buffer, profiling panel, biochemical, small-molecule microarray, Cy5-labelled CALM1 (AID 1111); settings: Cy5-CALM1 binding fluorescence, higher = more signal;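 further: labelled calmodulin applied in Tris saline Tween buffer holding calcium plus EGTA and DTT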
[15] = target: Calmodulin-1 (Homo sapiens) (UniProt P0DP23); test: calcium-bound CALM1 binders on microarrays, profiling panel, artefact control for SMM control-protein annotation, biochemical, small-molecule microarray, Cy5-labelled CALM1, plus calcium (AID 1112); settings: Cy5-CALM1 binding fluorescence, higher = more signal;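 further: score merges spot fluorescence with signal to noise from triplicate slides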
[16] = small-molecule microarray binders of probe aWnt5a, primary screen, biochemical, biotinylated probe, 635/667 nm fluorescence (AID 1113); settings: higher = more signal;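 further: score merges 667 nm fluorescence intensity with signal-to-noise per printed feature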
[17] = small-molecule microarray binders of probe aShh, primary screen, biochemical, biotinylated probe, 635/667 nm fluorescence (AID 1114); settings: higher = more signal;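 further: probe is biotin-labelled aShh protein from a stem cell growth factor screen; measures binding of labelled protein to compounds printed on the slide; score merges feature fluorescence at 667 nm with signal-to-noise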
[18] = small-molecule microarray binders of probe aNog, primary screen, biochemical, biotinylated probe, 635/667 nm fluorescence (AID 1115); settings: higher = more signal;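 further: probe is biotinylated aNog protein used at 0.15 µg/mL for 1 h at 4 C; z-score combines 667 nm fluorescence of each spot with its signal to noise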
[19] = target: Torsin-1A-interacting protein 1 (Homo sapiens) (UniProt Q5JTV8); test: LAP1 binders from COS7 cell lysate, primary screen, small-molecule microarray, 635/667 nm fluorescence (AID 1116); settings: COS7-hLAP1 lysate binding, 635 nm fluorescence, higher = more signal
[20] = target: Alpha-bungarotoxin (Bungarus multicinctus) (UniProt P60615); test: alpha-bungarotoxin binders on microarray, profiling panel, artefact control for SMM control protein annotation, biochemical, small-molecule microarray, Alexa647 label, 635/667 nm fluorescence (AID 1117); settings: alpha-BTX-A647 binding fluorescence, higher = more signal
Sequence of Alpha-bungarotoxin (Bungarus multicinctus) (P60615 whole entry, looked up): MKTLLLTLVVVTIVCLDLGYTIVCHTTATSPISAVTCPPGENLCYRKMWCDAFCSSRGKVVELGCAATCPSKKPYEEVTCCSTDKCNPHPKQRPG

Sequence of Left-right determination factor 2 (Homo sapiens) (O00292 whole entry, looked up): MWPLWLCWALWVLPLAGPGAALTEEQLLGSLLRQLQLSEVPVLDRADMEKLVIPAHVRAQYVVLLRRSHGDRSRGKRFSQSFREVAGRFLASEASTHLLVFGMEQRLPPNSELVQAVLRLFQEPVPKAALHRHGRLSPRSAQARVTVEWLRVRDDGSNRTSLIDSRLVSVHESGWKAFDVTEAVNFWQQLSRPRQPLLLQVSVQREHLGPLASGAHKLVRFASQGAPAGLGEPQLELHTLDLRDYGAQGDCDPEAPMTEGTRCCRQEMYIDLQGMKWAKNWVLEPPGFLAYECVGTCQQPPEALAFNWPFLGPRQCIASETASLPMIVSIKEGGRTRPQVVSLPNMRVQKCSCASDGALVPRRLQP
Sequence of Epidermal growth factor receptor (Homo sapiens) (P00533 whole entry, looked up): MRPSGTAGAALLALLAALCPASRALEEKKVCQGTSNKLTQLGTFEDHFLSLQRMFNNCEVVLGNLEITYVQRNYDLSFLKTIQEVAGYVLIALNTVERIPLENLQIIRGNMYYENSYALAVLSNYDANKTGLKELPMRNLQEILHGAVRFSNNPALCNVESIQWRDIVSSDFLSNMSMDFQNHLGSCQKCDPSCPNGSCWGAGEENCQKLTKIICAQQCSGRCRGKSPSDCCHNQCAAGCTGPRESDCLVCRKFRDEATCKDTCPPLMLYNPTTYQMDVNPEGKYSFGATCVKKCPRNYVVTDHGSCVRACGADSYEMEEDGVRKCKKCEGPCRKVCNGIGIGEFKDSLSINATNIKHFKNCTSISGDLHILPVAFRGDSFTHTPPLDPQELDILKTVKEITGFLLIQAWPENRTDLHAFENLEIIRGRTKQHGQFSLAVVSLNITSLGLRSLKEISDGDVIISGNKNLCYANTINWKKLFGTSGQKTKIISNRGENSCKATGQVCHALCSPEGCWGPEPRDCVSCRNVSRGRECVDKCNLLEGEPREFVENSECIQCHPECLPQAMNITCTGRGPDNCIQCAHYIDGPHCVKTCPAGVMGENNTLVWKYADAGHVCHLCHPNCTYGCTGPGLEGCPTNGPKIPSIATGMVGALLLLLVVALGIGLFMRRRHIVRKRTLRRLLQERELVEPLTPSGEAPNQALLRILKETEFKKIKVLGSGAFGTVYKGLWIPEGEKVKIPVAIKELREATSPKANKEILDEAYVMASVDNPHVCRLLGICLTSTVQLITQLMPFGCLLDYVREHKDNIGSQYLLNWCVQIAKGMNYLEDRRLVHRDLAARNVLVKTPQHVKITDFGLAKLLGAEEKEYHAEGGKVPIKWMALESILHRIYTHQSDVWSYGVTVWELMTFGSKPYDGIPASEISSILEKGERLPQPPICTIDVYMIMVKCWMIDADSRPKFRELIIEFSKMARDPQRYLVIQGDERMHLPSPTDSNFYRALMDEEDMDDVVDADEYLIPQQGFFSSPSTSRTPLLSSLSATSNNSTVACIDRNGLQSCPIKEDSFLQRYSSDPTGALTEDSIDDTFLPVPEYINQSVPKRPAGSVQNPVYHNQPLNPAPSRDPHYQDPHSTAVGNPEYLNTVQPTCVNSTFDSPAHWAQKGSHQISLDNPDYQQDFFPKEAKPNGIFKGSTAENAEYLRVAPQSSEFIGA
Sequence of Torsin-1A-interacting protein 1 (Homo sapiens) (Q5JTV8 whole entry, looked up): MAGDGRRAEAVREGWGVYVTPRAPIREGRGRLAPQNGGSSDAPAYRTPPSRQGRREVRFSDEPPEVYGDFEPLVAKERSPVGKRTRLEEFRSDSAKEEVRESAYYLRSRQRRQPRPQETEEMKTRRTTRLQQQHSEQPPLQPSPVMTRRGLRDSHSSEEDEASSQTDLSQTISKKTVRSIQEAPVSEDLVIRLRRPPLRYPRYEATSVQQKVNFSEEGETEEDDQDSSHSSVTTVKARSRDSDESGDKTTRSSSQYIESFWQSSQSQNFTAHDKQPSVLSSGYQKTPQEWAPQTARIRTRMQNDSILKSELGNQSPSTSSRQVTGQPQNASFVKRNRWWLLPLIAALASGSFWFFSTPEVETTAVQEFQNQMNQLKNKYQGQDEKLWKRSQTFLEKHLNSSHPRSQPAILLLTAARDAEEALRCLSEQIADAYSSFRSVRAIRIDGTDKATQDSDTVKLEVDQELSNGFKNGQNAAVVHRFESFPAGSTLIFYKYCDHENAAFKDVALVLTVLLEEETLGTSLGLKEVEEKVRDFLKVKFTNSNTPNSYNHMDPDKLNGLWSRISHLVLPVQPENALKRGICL
Sequence of Follistatin-related protein 3 (Homo sapiens) (O95633 whole entry, looked up): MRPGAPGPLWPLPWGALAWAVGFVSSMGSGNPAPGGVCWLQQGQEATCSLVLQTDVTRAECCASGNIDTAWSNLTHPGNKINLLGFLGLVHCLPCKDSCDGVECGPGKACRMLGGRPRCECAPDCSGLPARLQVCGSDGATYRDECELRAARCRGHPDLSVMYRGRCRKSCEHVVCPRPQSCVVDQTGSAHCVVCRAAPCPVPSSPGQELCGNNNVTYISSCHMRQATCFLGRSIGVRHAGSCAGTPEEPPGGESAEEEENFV
Sequence of Fibroblast growth factor 10 (Homo sapiens) (O15520 whole entry, looked up): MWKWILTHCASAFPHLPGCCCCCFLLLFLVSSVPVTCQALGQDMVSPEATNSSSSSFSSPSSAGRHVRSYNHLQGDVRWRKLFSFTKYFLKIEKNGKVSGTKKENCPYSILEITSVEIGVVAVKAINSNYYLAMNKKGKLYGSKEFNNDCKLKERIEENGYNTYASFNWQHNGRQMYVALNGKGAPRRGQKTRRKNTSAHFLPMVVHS
Sequence of Dickkopf-related protein 1 (Homo sapiens) (O94907 whole entry, looked up): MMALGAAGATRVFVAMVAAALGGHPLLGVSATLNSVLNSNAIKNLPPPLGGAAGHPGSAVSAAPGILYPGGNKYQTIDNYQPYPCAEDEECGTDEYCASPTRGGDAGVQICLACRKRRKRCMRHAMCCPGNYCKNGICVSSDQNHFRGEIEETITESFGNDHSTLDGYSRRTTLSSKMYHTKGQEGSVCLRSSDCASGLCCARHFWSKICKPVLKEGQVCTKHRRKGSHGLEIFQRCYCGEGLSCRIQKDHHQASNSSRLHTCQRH

COC(=O)[C@@]1(Cc2ccc(OC)cc2)[C@H]2c3cc(C(=O)N4CCCC4)n(Cc4ccc(O)c(OC)c4)c3C[C@H]2CN1C(=O)c1ccccc1
composite z-score [1]: 1.18
composite z-score [2]: 1.92
composite z-score [3]: 1.39
z-score [4]: -1.15 (inactive)
composite z-score [5]: 0.511
composite z-score [6]: 0.164
composite z-score [7]: 0.207
composite z-score [8]: 0.282
composite z-score [9]: 0.0115
composite z-score [10]: -0.0478
composite z-score [11]: 0.425
z-score [12]: -1.78
composite z-score [13]: -0.114
composite z-score [14]: 2.7
composite z-score [15]: 0.957
composite z-score [16]: 0.755
composite z-score [17]: 1.04
composite z-score [18]: 2.35
composite z-score [19]: 3.25
composite z-score [20]: 1.25

C=CC(=C)[C@H]1Oc2ccccc2S(=O)(=O)N2CCC[C@@H]12
composite z-score [1]: -0.0608
composite z-score [2]: -0.144
composite z-score [3]: -0.0159
z-score [4]: -0.629 (inactive)
composite z-score [5]: -0.249
composite z-score [6]: -0.486
composite z-score [7]: 0.0976
composite z-score [8]: -0.0111
composite z-score [9]: 0.317
composite z-score [10]: 1.07
composite z-score [11]: -1.24
z-score [12]: -3.25
composite z-score [13]: 0.0569
composite z-score [14]: -0.523
composite z-score [15]: -0.536
composite z-score [16]: -0.138
composite z-score [17]: -0.0211
composite z-score [18]: -0.353
composite z-score [19]: -0.448
composite z-score [20]: 0.279

COC(=O)C(CC#Cc1ccc2c(c1)[C@]1(C(=O)N2)[C@H](c2ccc(OCCO)cc2)N2[C@H](c3ccccc3)[C@H](c3ccccc3)OC(=O)[C@H]2[C@@H]1C(=O)N1CCc2cc(OC)c(OC)cc2C1)C(=O)OC
composite z-score [1]: 1.47
composite z-score [2]: 0.508
composite z-score [3]: 0.381
z-score [4]: -0.369 (inactive)
composite z-score [5]: 1.4
composite z-score [6]: 1.32
composite z-score [7]: 0.485
composite z-score [8]: 1.41
composite z-score [9]: 0.506
composite z-score [10]: 1.18
composite z-score [11]: 1.4
z-score [12]: -1.01
composite z-score [13]: 0.459
composite z-score [14]: 1.66
composite z-score [15]: 0.236
composite z-score [16]: 0.296
composite z-score [17]: 0.191
composite z-score [18]: -0.422
composite z-score [19]: 1.58
composite z-score [20]: 1.77

CCCC[C@H]1OB(O)C[C@H]2C1=C(COC)Cn1c(=O)n(-c3ccccc3)c(=O)n12
composite z-score [1]: -0.0483
composite z-score [2]: -0.383
composite z-score [3]: -0.738
z-score [4]: 0.271 (inactive)
composite z-score [5]: 0.516
composite z-score [6]: 0.302
composite z-score [7]: 0.54
composite z-score [8]: 0.517
composite z-score [9]: 0.465
composite z-score [10]: 0.95
composite z-score [11]: 0.039
z-score [12]: -0.673
composite z-score [13]: 0.358
composite z-score [14]: -0.215
composite z-score [15]: -0.421
composite z-score [16]: -0.0792
composite z-score [17]: -0.0977
composite z-score [18]: 0.445
composite z-score [19]: 0.0892
composite z-score [20]: 0.0547

CCOC(=O)C[C@H]1[C@H](OC(=O)c2ccc(C(=O)c3ccccc3)cc2)[C@@H](NC(=O)c2ccccc2)c2cc(OCCCO)ccc2N1C(=O)c1ccc2ccccc2n1
composite z-score [1]: 0.295
composite z-score [2]: -0.349
composite z-score [3]: -0.267
z-score [4]: 0.487 (inactive)
composite z-score [5]: -0.286
composite z-score [6]: 1.05
composite z-score [7]: 0.267
composite z-score [8]: 0.399
composite z-score [9]: -0.186
composite z-score [10]: -0.136
composite z-score [11]: 1.31
z-score [12]: -1.16
composite z-score [13]: 0.495
composite z-score [14]: 1.61
composite z-score [15]: 0.506
composite z-score [16]: -0.0614
composite z-score [17]: -0.138
composite z-score [18]: -0.308
composite z-score [19]: 0.239
composite z-score [20]: 0.635

— PubChem BioAssay
